LGR2 inh: blocks bursicon-induced cAMP signaling via Drosophila LGR2; inhibition, % at 9.99 µM; 0.35% of 380,000 active; HEK293 LGR2, CRE-luciferase, bursicon-stimulated, 4 h;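 active = drop in luminescence signal, shown as inhibition above about 50% in the replicate tests, limit read from the data, passing the limit was not always enough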;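 also: agonist challenge used bursicon conditioned medium at about half maximal strength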
EBV LMP1 NFkB: inhibitors of Epstein-Barr LMP1-induced NF-kappaB reporter. LMP1-induced NF-kappaB luciferase reporter cells, luminescence. inhibition, % at 12.5 µM. 0.69% of 350,000 active. AID 504558; in the data active = inhibition above about 41%;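 also: 0% = neutral control wells and 100% = reference inhibitor control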
TROY signal inh: TROY signaling inhibition; Q293 LMP1-TROYcd NF-kB luciferase reporter, 4 h; inhibition, % at 10 µM; 0.98% of 360,000 active; AID 1347056;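 active = compounds whose plate-normalised and pattern-corrected inhibition of the luciferase reporter signal at the single screening dose is 50% or more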
TWEAK-Fn14 inh: inhibitors of TWEAK-Fn14 interaction signaling; TWEAK-stimulated Fn14 reporter cells, luciferase luminescence, 8 h; inhibition, % at 10 µM; 2% of 360,000 active; in the data active = inhibition above about 50%
HSP90 inh: HSP90 refolding inhibition in rabbit reticulocyte lysate; luciferase refolding luminescence, 3 h; inhibition, % at 5.6 µM; 0.91% of 290,000 active;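 active = inhibition above the screen-wide mean plus 3 SD, computed separately per campaign, cut at about 16% in these data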;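 also: 0% = DMSO wells and 100% = 60 µM geldanamycin wells; inhibitors lower the luminescence because luciferase stays unfolded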
aDG glyco up: increases alpha dystroglycan glycosylation | Pro5-aDG cells, alpha-DG glycosylation AlphaScreen (IIH6); 0% Pro5, 100% B10-LARGE cell signal | activation, % at 10 µM | 0.22% of 360,000 active;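 active = activation of at least 8% versus controls, or a plate z-score of at least 8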;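 also: Pro5 are CHO cells carrying HIG-tagged alpha-DG that lacks glycosylation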
Numbers without * were called inactive; / = not tested or not shown; ! = not active in a repeat. In the library only some 2.6% were active in any assay of this set; here they are far more common.

SMILES	LGR2 inh	EBV LMP1 NFkB	TROY signal inh	TWEAK-Fn14 inh	HSP90 inh	aDG glyco up
COC(=O)[C@H]1[C@H](CO)[C@H]2Cn3c(ccc(/C=C/c4ccccc4)c3=O)[C@@H]1N2Cc1ccccc1F	1	/	/	/	/	/
CCCN1[C@@H]2Cn3c(ccc(-c4ccccc4)c3=O)[C@H]1[C@@H](C(=O)OC)[C@@H]2CO	5	/	/	/	/	/
C/C=C/c1ccc([C@@H]2[C@@H](CO)N3CCCCN(C(=O)Cc4ccncc4)C[C@H]23)cc1	-1	/	/	/	/	/
O=C(Cc1ccccn1)N1CCCCN2[C@@H](CO)[C@H](c3ccc(Br)cc3)[C@@H]2C1	-15	/	/	/	/	/
CC(C)C(=O)c1cn(Cc2ccccc2C#N)c2ccccc12	/	-1	0	10	0	0
O=C(C[N+]12CCC(CC1)C(C(O)(c1ccccc1)c1ccccc1)C2)c1ccc(Br)cc1 (configuration not stated)	5	-13	-16	8	3	0
O=C(NN=Cc1ccc(N(CCCl)CCCl)cc1Cl)c1cccnc1	-17	78*	19	-7	/	0
COC12C(COC(N)=O)C3=C(C(=O)C(C)=C(N)C3=O)N1CC1C2N1C (configuration not stated)	1	63*	-14	-3	13	0
C/C=C/c1ccc(C2[C@@H]3CN(C(=O)C4CCC4)C[C@H]2N3)cc1 (some centres not stated)	-2	/	/	/	/	/
C=C(C=O)CC1CC(O)[C@]2(C)OC3CC4OC5C[C@]6(C)O[C@]7(C)CCC8OC9C[C@]%10(C)OC%11C(C)=CC(=O)OC%11CC%10OC9C[C@@H](C)C8OC7CC6O[C@]5(C)CC5OC5C4OC3CC2O1 (some centres not stated)	/	74*	89*	108*	6	0
COC(=O)[C@@H]1N[C@@H]2c3ccc(C4=CCCC4)c(=O)n3C[C@@H]2[C@H]1CO	-60	/	/	/	/	/
CC1=CC2/C=C(\C)CCC(O)C(O)/C=C/C(=O)C23C(=O)NC(CC(C)C)C3C1C (configuration not stated)	/	13	61*	93*	3	0
CC=Cc1ccc2n(c1=O)C[C@H]1[C@H](CO)[C@@H](C(=O)OC)[C@@H]2N1CC1CCCC1 (mixture of isomers)	-2	/	/	/	/	/
COC(=O)[C@H]1[C@H](CO)[C@H]2Cn3c(ccc(-c4ccccc4F)c3=O)[C@@H]1N2C(C)=O	-7	/	/	/	/	/
Nc1c(C(=O)NCCCc2ccccc2)c2nc3ccccc3nc2n1Cc1cccs1	/	-11	45	39	-1	3
N#Cc1cccc(-c2ccc([C@@H]3[C@@H](CO)N4CCCCN(C(=O)Cc5ccncc5)C[C@H]34)cc2)c1	-8	/	/	/	/	/
CC(C)CC#Cc1ccc([C@H]2[C@H](CO)N3CCCCN(C(=O)Cc4ccccn4)C[C@@H]23)cc1	-9	/	/	/	/	/
COc1ccc(OC(=O)N(C)C[C@@H]2OCc3ccccc3-c3c(n(C)c4ccccc34)C(=O)N([C@@H](C)CO)C[C@H]2C)cc1	12	/	/	/	/	/
COc1ccc(C#Cc2ccc([C@H]3[C@H]4CN(C(=O)Cc5ccncc5)CCCCN4[C@H]3CO)cc2)cc1	0	/	/	/	/	/
CCC(C)C1NC(=O)C(NC(=O)C(CC(C)C)N(C)C(=O)C2CCCN2C(=O)C(C)O)C(C)OC(=O)C(Cc2ccc(OC)cc2)N(C)C(=O)C2CCCN2C(=O)C(CC(C)C)NC(=O)[C@H](C)C(=O)[C@H](C(C)C)OC(=O)CC1O (some centres not stated)	101*	93*	85*	102*	/	0
NC(N)=N/N=C/c1cn(-c2ccccc2)nc1-c1cccs1	106*	9	-35	13	0	-1
O=C1C=CC(=O)C2C1C1(Cl)C(Cl)=C(Cl)C2(Cl)C1(Cl)Cl (configuration not stated)	5	4	46	57*	/	0
Oc1cc(Cl)ccc1Oc1ccc(Cl)cc1Cl	/	-4	51*	50	/	0
OCC[N+]12CCC(CC1)C(C(O)(c1ccccc1)c1ccccc1)C2 (configuration not stated)	3	6	54*	-20	-2	0
COC1=C(C)C(=O)C2=C(C1=O)C(CO)N1C(C#N)C3CC4C(C1C2N1CCOC41)N3C (configuration not stated)	-3	86*	2	37	/	0
COC(=O)[C@@H]1[C@@H](CO)[C@@H]2Cn3c(ccc(-c4ccccc4OC)c3=O)[C@H]1N2Cc1ccccc1	7	/	/	/	/	/
CCOC(=O)C(O)(c1ccc(NC(=S)NC(=O)c2ccc(Cl)cc2Cl)cc1)C(F)(F)F (configuration not stated)	6	-1	25	-6	3	0
NC(=S)c1cn(C2OC(CO)C(O)C2O)c2ncnc(N)c12 (configuration not stated)	102*	4	68*	103*	3	0
N#CC(C#N)=NNc1ccc(-n2ccc(C(F)(F)F)n2)cc1	78*	60*	67*	91*	4	0
Oc1ccc2c3c1O[C@H]1[C@@H](O)CC[C@@]4(O)[C@@H](C2)N(CC2CCC2)CC[C@]314	3	69*!	-3	4	/	0

Bioassay records deposited in PubChem BioAssay by several laboratories.
